Assay outcomes (PubChem)
SARS PLP yeast = blocks SARS-CoV papain-like protease in a yeast assay. 330,000 tested, 0.19% active. S. cerevisiae expressing SARS-CoV PLpro, growth rescue. Potency, µM (doses to about 32.9 µM), inactives show at the top dose activity, positive = growth rescue, usual class: activators; also: potency is read from the fitted curve at half-maximal effect; 0% is about no effect; nearly all actives have a fitted effect of over 55% in size
Pf growth 48h = P. falciparum growth inhibition at 48 hours (one generation); 310,000 tested, 5.9% active; AID 504832; P. falciparum luciferase growth in erythrocytes, 48 h; Potency, µM (series often up to 28.7 µM), for the others: at the top dose activity change, negative = inhibition, usual class: inhibitors; active = well fitted inhibition curve with a large enough effect; inconclusive = small, poorly fitted or top-dose-only effect, or another doubt; inactive = no such curve, though single readings can be large or run the other way; also: potency is read from the fitted curve at half-maximal effect; % is scaled to controls: 0 for no effect and ±100 for the full control effect
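First compound was added to culture medium, then infected red cells at 0.1% parasitemia and 2% hematocrit (final). After incubation at 37 C under 5% CO2, luciferase detection reagent was dispensed and light output recorded.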
NS1 function inh = inhibitors of influenza NS1 protein function | Potency, µM (top dose mostly 46.1 µM), for inactives: at the top dose activity, positive = more growth | 270,000 tested, 0.4% active; also: potency is read from the fitted curve at half-maximal effect; actives are rising curves; nearly all actives have a fitted effect of over 50% in size
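Compounds were scored for reversing the slow growth caused by influenza A NS1 in S. cerevisiae, measured by optical density at 600 nm. Assay medium contained 2% galactose at pH 6.0; NS1-free yeast of the same strain were the positive control.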
Pf growth 96h = P. falciparum growth inhibition at 96 hour, primary screen for plastid delayed-death inhibitors; Potency, µM (highest dose often 28.7 µM), inactives show at the top dose activity change, negative = inhibition, actives largely listed as inhibitors; 320,000 tested, 6.9% active; AID 504834; P. falciparum luciferase reporter growth, 96 h; active = well fitted inhibition curve with a large enough effect; inconclusive = small, poorly fitted or top-dose-only effect, or another doubt; inactive = no such curve, though single readings can be large or run the other way; also: potency is read from the fitted curve at half-maximal effect; % is scaled to controls: 0 for no effect and ±100 for the full control effect
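P. falciparum expressing integrated firefly luciferase, in erythrocytes at 2% hematocrit, 0.05% parasitemia, incubated with compounds 96 h at 37 C, 5% CO2. Growth inhibition read as loss of luminescence; two-generation exposure targets delayed-death apicoplast inhibitors.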
CHX counter = counter-screen for Shiga toxin inhibitors: cycloheximide protein synthesis inhibition; cell reporter, cycloheximide protein synthesis inhibition counterscreen; max response, %; 300,000 tested, 12% active; AID 2314; in the data active = max response mostly above about 13%, no sharp cut-off; inactive = mostly below about 14%; also: read at 38.3 µM for the half of the compounds with a filed dose; 0% is about no effect
Shiga inhibitor = blocks Shiga toxin action in Vero cells; 290,000 tested, 9.2% active; Vero cells, Shiga toxin protein synthesis inhibition reporter; inhibition, % at 38.7 µM; in the data active = inhibition mostly above about 28%, no sharp cut-off; inactive = mostly below about 43%; also: 0% is about no effect
The depositor's hits bear a star; ? = inconclusive; . = no result given; [ ] = remark or other dose. This is a sample that favours compounds with a hit; in the whole collection about 21% have one here. Unless noted, calls follow the shape of the full dose curve.

SMILES | SARS PLP yeast | Pf growth 48h | NS1 function inh | Pf growth 96h | CHX counter | Shiga inhibitor
CCN(CC(=O)Nc1ccc(OC)cc1)C(=O)CSCc1c(C)noc1C | -1% | -22% | . | -19% | . | .
CC(=O)N1CCN(C(=O)CSc2nc3c(cnn3-c3ccccc3)c(=O)[nH]2)CC1 | 2% | 0% | -2% | 5%[5.75 µM] | 38* | 78*
CC(C)NC(=O)CCc1nnc(Cc2cccc(C(F)(F)F)c2)o1 | -2% | 57% | 1% | -19% | 28* | 92*
O=S(=O)(c1cccs1)N1CCN(c2ccnc3cc(Cl)ccc23)CC1 | -1% | 9.3µM* | -6% | 6.6µM* | 14 | -14
COC(=O)CCSCc1cn2cc(Cl)ccc2n1 | -1% | 15% | 4% | 18% | 16* | 23
C(=C\c1ccncc1)/c1ccncc1 | -1% | -7% | -2% | -12% | -2 | -1
CCOc1ccc(-c2nc(CSc3nnc(N)s3)cs2)cc1 | ? | 58% | ? | . | 31* | 117*
Cc1cc([N+](=O)[O-])nn1CC(=O)NCCc1c[nH]c2ccccc12 | 1% | ? | . | 30% | 5 | -14
CCOC(=O)C1(Cc2ccc(OC)cc2)CCN(S(C)(=O)=O)CC1 | 0% | 27% | 2% | 2% | 47* | 50*
Cc1ccc(-c2nc(NC(=O)CSc3nnc(C)s3)ns2)cc1 | 16% | . | -4% | -32% | 23* | 77*
Cc1ccc(OCCNC(=O)c2ccco2)cc1C | -6% | -7% | -71% | ? | 17* | 74*
O=C(O)c1ccc(N2Cc3ccccc3C2)cc1O | 3% | . | ? | 70% | 29* | 56*
CNC(=O)c1ccccc1Nc1ccc(SC(F)F)cc1 | -17% | 55% | -87% | ? | 23* | 24*
COc1ccc(/C=C2/SC(=O)NC2=O)cc1 | -6% | 73% | -62% | 13µM* | 39* | 52*
CCOCC(=O)Nc1nc2ccc(S(C)(=O)=O)cc2s1 | 2% | 21% | 13% | -1% | 33* | 54*
COc1ccc(-c2cn(-c3ccc(C)c(Cl)c3)c(=S)[nH]2)cc1OC | -2% | 10µM* | 8% | 63% | 1 | 18
COc1ccc(S(=O)(=O)N2CCCC(C(=O)NCc3ccncc3)C2)cc1Cl (stereo not given) | -5% | -8% | -14% | 51% | 1 | -10
COC(=O)c1sc(N2CCN(c3ccc(Cl)cc3)CC2)nc1N | 3% | -9% | -8% | -1% | 10 | 23
Cc1cc(Cl)c(S(N)(=O)=O)cc1OCC(=O)NC1CCCCC1 | -5% | 41% | 21% | -18% | 1 | -14
Cc1ccc(CCN2CC(C(=O)NC3CCCCC3)CC2=O)cc1 (stereo not given) | 0% | -3% | -4% | 19% | 30* | 4
CC(=O)Nc1cccc(NC(=O)CCc2ccccc2)c1 | -5% | 40% | 9% | . | 24 | 138*
Cc1c(C(=O)OCC(=O)N(C)C2CCS(=O)(=O)C2)oc2ccc(Br)cc12 (stereo not given) | 0% | 19% | 6% | 40% | -2 | 11
COC(=O)c1sc(N)c(C(=O)OC)c1CSc1nnc(-c2ccccc2Cl)n1C | 2% | ? | 4% | ? | -1 | -4
COc1cc2c(cc1OC)CN(c1nc(CN3CCOCC3)nc3sc4c(c13)CCCC4)CC2 | 8% | 9.3µM* | -3% | 1.7µM* | -1 | -11
CN(C)c1nc(N/N=C/c2ccccc2O)nc(Nc2ccc(F)cc2)n1 | -22% | 3.7µM* | . | 2% | 8 | 15
SMILES | SARS PLP yeast | Pf growth 48h | NS1 function inh | Pf growth 96h | CHX counter | Shiga inhibitor
Cc1ccc(C2=CC(=O)C[C@H](c3ccc4c(c3)OCO4)C2)cc1 | 2% | ? | . | ? | . | .
O=C(COc1ccccc1)OCC(=O)c1c[nH]c2ccccc12 | -1% | -24% | . | ? | . | .
Cc1c(NC(=O)CSc2nnc(-c3cccc(Cl)c3)o2)c(=O)n(-c2ccccc2)n1C | 5% | -1% | ? | . | 1 | -11
CCOC(=O)C1(CCCc2ccccc2)CCN(C(=O)C2CCCO2)CC1 (stereo not given) | -1% | ? | -6% | 33% | 12 | -20
CC1(c2ccc3noc(-c4ccc(F)cc4)c3c2)OCCO1 | -1% | . | -8% | ? | 19* | 72
O=C1/C(=C\c2cccnc2)CCc2ccccc21 | -21% | 1% | -195% | 0% | 29* | 67
O=C(Nc1nnc(C2=COCCO2)o1)c1ccc(S(=O)(=O)N2CCCCC2)cc1 | 6% | -15% | . | -11% | -1 | -6
Cc1cccc(CSc2nnc(CCCCCNC(=O)OC(C)(C)C)o2)c1 | -2% | 9.3µM* | -32% | -9% | 1 | 36
CCOc1ccc(-c2cn3ccccc3n2)cc1[N+](=O)[O-] | -12% | 142% | -3% | 122% | 38* | 67*
Cc1ccc(NC(=O)COC(=O)c2ccn(C)n2)cc1 | 5% | 19% | -13% | 5% | 20* | 19
CCN1CCN(c2ccc(S(=O)(=O)N3CCCCC3)cc2NC(=O)c2cccc(C)c2)CC1 | 0% | 12µM* | . | ? | . | .
O=C(O)c1ccc(/C=C/c2nc3ccccc3c(=O)n2-c2ccc(Br)cc2)cc1 | 0% | ? | -108% | 13µM* | -2 | -11
CNc1snc(C)c1C(=O)OCC(=O)N(C)Cc1ccccc1 | 5% | -1% | . | 34% | . | .
CC1=NC(C(F)(F)F)(C(F)(F)F)C2=C(CC(C)(C)CC2=O)N1Cc1ccco1 | 2% | . | 10% | . | -5 | -8
CCOC(=O)CNC(=S)N(Cc1cccs1)C1CCCCC1 | 4% | 17% | 4% | 7.4µM* | -1 | 16
O=C(O)CCC(=O)N1CCN(S(=O)(=O)c2cccs2)CC1 | 1% | 10% | -7% | 8% | 8 | -5
C=CCN(CC=C)C(=S)NC(=O)c1ccc(OC)cc1 | 0% | ? | -4% | 27% | 1 | 23
COc1ccc(OCCCC(=O)Nc2cc(S(=O)(=O)N3CCCCC3)ccc2OC)cc1 | 4% | 12µM* | . | 9.3µM* | . | .
O=C(NC(=S)Nc1ccccc1F)c1ccc(Br)o1 | 1% | 112% | 6% | 14% | 33* | 124*
CC[C@H](CO)Nc1nc(Nc2cccc(Cl)c2)c2ncn(C(C)C)c2n1 | -1% | 12µM* | -1% | 5.2µM* | 10* | 22
Cc1c(C(=O)NC(=S)NCC(C)C)oc2ccccc12 | -10% | 26% | 0% | 40% | 17* | 35
Cc1ccc(CNC(=O)CCNC(=O)c2ccc([N+](=O)[O-])cc2)cc1 | 3% | . | . | . | . | .
CC(C)CCNC(=O)CN1N=C(c2ccc(Cl)cc2)CCC1=O | -1% | 20% | 2% | 23% | -3 | -7
Cc1nc(N)c(Cc2ccc(Cl)cc2Cl)c(N)n1 | 1% | 441% | . | ? | -7 | -9
CC(C)N(CCO)C(=O)CCc1nnc(Cc2cccc(C(F)(F)F)c2)o1 | 0% | 19% | 0% | ? | 19* | 52
